Experimental data as given in PubChem BioAssay AID504467 (National Center for Advancing Translational Sciences (NCATS), 2011).
Out of some 330,000 compounds screened, about 7,700 (2.3%) were called active. About 26% were inconclusive and are not listed. What follows is part of a selection rich in actives, with near analogues and random picks from the rest. A number with no mark means an inactive call. Calls come from the whole dose curve; as a rule, active = well fitted inhibition curve with a large enough effect; inconclusive = small, poorly fitted or top-dose-only effect, or effect the other way; inactive = flat fitted curve, though single readings scatter.

Assay: qHTS screen for small molecules that inhibit ELG1-dependent DNA repair in human embryonic kidney (HEK293T) cells expressing luciferase-tagged ELG1; note: nearly all actives have a fitted effect of over 55% in size
Settings: HEK293T ELG1-luciferase reporter, luminescence, 16 h, DNA damage induced by 5-fluorouridine; series mostly up to 46.1 µM; activity change, negative = inhibition: at the top concentration
In short: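 Quantitative HTS, concentration-response format. 2,000 cells/well co-treated with 5-fluorouridine and compound, 16 hr in 5% CO2 at 37 °C; ONE-Glo luminescence read after 30 min.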
% is set by controls: 0 for no effect and ±100 for the full control effect; potency is the fitted concentration of half-maximal effect.

Structure (SMILES)	Potency	activity change, negative = inhibition [%]
Cc1ccc(/C=N/NC(=O)c2cc3ccccc3cc2O)o1		14.5
Cc1ccc(C)c(N2CCN(C(=O)CCCCCn3c(=S)[nH]c4ccc(N5CCOCC5)cc4c3=O)CC2)c1	5.8 µM (active)	
Cc1ccc(NS(=O)(=O)c2ccc3c(c2)n(C)c(=O)c(=O)n3C)c(C)c1		-5.16
CCOc1ccccc1NC(=S)NC(=O)CCc1ccccc1		-23.7
Cc1ccccc1NC(=O)CSc1nc2ccc(Nc3nc(N4CCOCC4)nc(N4CCOCC4)n3)cc2s1	1.3 µM (active)	
Cc1[nH]c2ccccc2c1C(=O)C(C)Sc1nnc(C2CC2)o1 (stereo unspecified)		8.65
CCOC(=O)CSc1nc(N2CCOCC2)c2c(c1C#N)CC(C(C)C)OC2 (stereo unspecified)		-13.9
O=C1C(Cc2ccc(O)cc2)NC(=S)N1Cc1ccccc1 (stereo unspecified)		2.47
CN(C)/N=C/c1cc(Cl)cc([N+](=O)[O-])c1O		6.41
Cn1c(CC(=O)NNC(=O)c2ccccc2F)nc2ccccc21		-2.35
O=C(CSc1ccc2nnc(-c3ccccc3)n2n1)N1CCCc2ccccc21	25.9 µM (active)	
COc1ccc(NC(=O)c2cc3nc(-c4ccccc4)cc(C)n3n2)cc1OC	10.3 µM (active)	
COc1cc(OC)nc(S(C)(=O)=O)n1		-6.22
CC(=O)N1c2ccc(S(=O)(=O)N3CCC(C(=O)N4CCN(c5ccccc5)CC4)CC3)cc2CC1C (stereo unspecified)		-10.6
CCOc1ccc(-n2c(SCC(=O)Nc3cc(C(=O)O)ccc3Cl)nc3ccccc3c2=O)cc1		8.71
Cc1ccc(-n2nc3c(=O)n(C(C)C(=O)NCc4ccc5c(c4)OCO5)nc(C)c3c2C)cc1 (stereo unspecified)		-19.3
CCCc1cc(=S)n2c([nH]c3ccccc32)c1C#N	16.4 µM (active)	
C=CCn1c(SCc2c(C(=O)OC)sc(N)c2C(=O)OC)nnc1-c1ccc(Cl)cc1	23.1 µM (active)	
Cc1noc(/C=C/N(C)C)c1S(=O)(=O)N1CCCC(C(=O)NCc2ccco2)C1 (stereo unspecified)		-7.93
O=C(c1cn(-c2ccccc2)nc1-c1cc2ccccc2oc1=O)N1CCOCC1	7.3 µM (active)	
CCOc1ccc(N(CC(=O)Nc2cccc(OC)c2)S(C)(=O)=O)cc1		15.1
CC(Cc1cccs1)N(Cc1ccc(Cl)cc1)C(=O)c1ccncc1 (stereo unspecified)		-6.31
CC(=O)N1CCCc2cc(S(=O)(=O)CCC(=O)N3CCN(c4ccccc4)CC3)ccc21		-11.5

Structure (SMILES)	Potency	activity change, negative = inhibition [%]
CCCc1nc2c([nH]1)C(c1cccnc1)C(C#N)=C(N)O2 (stereo unspecified)		2.12
CCN(CC)S(=O)(=O)c1ccc2[nH]cc(C(=O)NCCc3ccccc3)c(=O)c2c1	5.8 µM (active)	
C#CCOCCOCCOCCNc1nc(N2CCN(C(=O)[C@H](CCCN=C(N)N)n3cc(C(N)[C@@H](C)CC)nn3)CC2)nc(N2CCN(C(=O)[C@H](CO)n3cc([C@@H](N)C(C)C)nn3)CC2)n1 (stereo partly specified)		1.11
CCCS(=O)(=O)N1CCCC(C(=O)N2CCN(c3ccccc3)CC2)C1 (stereo unspecified)		1.94
CCCc1cc(=O)[nH]c(SCC(=O)Nc2ccc(C(=O)Nc3ccccc3OC)cc2)n1		4.86
CCOc1ccc(NC(=O)C2CCN(C(=O)N3CCOc4ccccc43)CC2)cc1		-3.39
COc1ccc(-c2nc(CS(=O)(=O)CC(=O)NCc3cccc(Br)c3)c(C)o2)cc1		-4.23
O=C(CN1CCN(c2ccccn2)CC1)N1CCc2ccccc21		1.75
CCOc1ccc(CN2CCN(Cc3c[nH]c4ccccc34)CC2)cc1	13 µM (active)	
Cc1cnc(C(=O)N2CCCC(N3CCN(c4ccccc4F)CC3)C2)cn1 (stereo unspecified)		0.472
O=C(Nc1ccncc1)c1ccc(Cl)c([N+](=O)[O-])c1		-21.7
Cc1nc2ccccc2c(=O)n1Cc1ccc([N+](=O)[O-])cc1		3.4
CCCCN(CCCC)CCCNC(=O)CN1C(=O)COc2ccc(S(=O)(=O)N3CCC(C)CC3)cc21		11.5
CC1CN(C(=O)c2ccc([N+](=O)[O-])s2)CC(C)O1 (stereo unspecified)		0.0014
C=CCn1c(SCc2cc(C(=O)OC)c(C)o2)nnc1-c1ccncc1		-5.1
O=C(Cn1ccc2cc(S(=O)(=O)N3CCCC3)ccc21)NCc1ccccc1		14.6
COc1ccc2nc(/N=C(\N)NC(=O)Nc3ccccc3)nc(C)c2c1		-16.6
CCCNC(=O)c1c(N)n(-c2ccc(S(N)(=O)=O)cc2)c2nc3ccccc3nc12		6.21
CC(Sc1ccccc1F)C(=O)Nc1cccc(S(=O)(=O)N2CCOCC2)c1 (stereo unspecified)		2.08
CCCCCCC(=O)Nc1nc(C)c(-c2csc(Nc3cc(Cl)ccc3OC)n2)s1		-5.51
O=S(=O)(Nc1cc(Cl)ccc1N1CCOCC1)c1ccccc1Cl		-7.01
O=C1C(=O)N(CCN2CCOCC2)C(c2cccc(Cl)c2)/C1=C(/O)c1ccc2c(c1)OCO2 (stereo unspecified)		6.98
CC(C)(CNC(=O)c1ccc(Cl)c(S(=O)(=O)N2CCc3ccccc3C2)c1)N1CCOCC1	1.83 µM (active)	

Structure (SMILES)	Potency	activity change, negative = inhibition [%]
Cc1ccc(C)c(N2CCN(C(=O)CCCn3c(=O)c4cccn4c4cccnc43)CC2)c1	18.3 µM (active)	
C=CC[C@@H](CC(=O)N[C@@H](CO)Cc1ccccc1)C(=O)NCCOC(=O)[C@@H](CC=C)CC(=O)OC(C)(C)C		17.7
CCN1CCN(Cc2nc3c(c(=O)n(C)c(=O)n3C)n2CC(=O)c2ccccc2)CC1		14.6
CCS(=O)(=O)Nc1ccc(C2=NN(S(=O)(=O)c3ccc(F)cc3)C(c3ccco3)C2)cc1 (stereo unspecified)	20.6 µM (active)	
Cc1cccc(N2CCN(C(C)C(=O)N3CCc4ccccc43)CC2)c1C (stereo unspecified)		-5.67
N#C/C(=C(/O)Cc1cccc2ccccc12)c1nc2ccccc2s1	20.6 µM (active)	
CCC1CCCCN1C(=O)CSc1nc2c(c(=O)n1C)SC(C)C2 (stereo unspecified)		-8.54
COc1ccc(-c2nn(-c3ccccc3)cc2C(=O)Nc2nccs2)cc1OC	3.26 µM (active)	
CCN(CC(=O)Nc1ccc2c(c1)OCO2)S(=O)(=O)c1ccccc1		1.72
CN(CC(=O)Nc1ccc(OC(F)(F)F)cc1)C(=O)C1CCC1		8.07
CCN(CC)c1ccc(NC(=O)c2ccc(=O)[nH]c2)cc1S(=O)(=O)Nc1ccc(OC)cc1		6.95
O=S(=O)(c1ccc(F)cc1)N1CCN(Cc2ccccc2C(F)(F)F)CC1		-2.01
CC(Nc1nc(C(F)(F)F)nc2ccccc12)c1cccs1 (stereo unspecified)		-9.25
O=C1C=C(c2ccnc3cc(Cl)ccc23)C[C@@H](c2ccc3c(c2)OCO3)C1		5.67
CCC1(c2ccccc2)NC(=O)N(CC(=O)Nc2ccccc2C(=O)NC2CCCC2)C1=O (stereo unspecified)		4.06
Cc1cccc(-c2oc3ccc(-c4ccc5c(c4)OCO5)cc3c2C#Cc2cncn2C)c1		19.1
COc1cc(C(=O)NC2CCN(Cc3ccccc3)CC2)cc(Cl)c1OC(C)C		-12.8
O=C1NC(Cc2ccc(O)cc2)c2nc3ccc(Cl)cc3c(=O)n2-c2ccccc21 (stereo unspecified)		-0.185
COCCN(CCOC)S(=O)(=O)NC[C@H]1O[C@@H](n2cnc3c(N)ncnc32)[C@H](O)[C@@H]1O		-3.78
Cc1ccccc1NC(=O)NCC1CCN(Cc2cccc(Cl)c2)CC1		16.6
COc1ccc(NS(=O)(=O)c2cc(NC(=O)C3CCCCC3)ccc2N2CCOCC2)cc1	20.6 µM (active)	
CCc1cc2c(NC3CCCC3)ncnc2s1		4.18
Cc1nc2ccc(NC(=O)C3CCCCC3)cc2s1		11.8

Structure (SMILES)	Potency	activity change, negative = inhibition [%]
COc1ccc(CNC(=O)CN(C(=O)c2csnn2)c2cnc3ccccc3c2)cc1		-3.41
Cc1cc(C)c(S(=O)(=O)N2CCCC2CNC(=O)c2ccc3c(c2)OCO3)c(C)c1 (stereo unspecified)		-14.4
CCOc1ccccc1NC(=O)Cn1nnc(C(=O)NCc2cccs2)c1N		25
COC(=O)c1ccc(CSc2ccc(S(=O)(=O)N3CCCCC3)cn2)cc1		14.1
CC(C)[C@H](NC(=O)N1c2ccccc2NC(=O)[C@@H]1C(C)C)C(=O)N[C@H](C(=O)O)c1ccccc1		22.4
CCC(CO)Oc1cc(NC(=O)c2cccc3ccccc23)c2ncn(C(C)C)c2c1 (stereo unspecified)	14.6 µM (active)	
COc1ccccc1N1CCN(C(=O)c2ccc(S(=O)(=O)N3CCCCC3)cc2)CC1		-21.4
COc1cccc(OC)c1C(=O)OCC(=O)/C(C#N)=C(\C)N		9.16
O=c1cc(CN2CCN(S(=O)(=O)/C=C/c3ccccc3)CC2)c2ccc(O)cc2o1		-1.27
O=C(Nc1ccc(N2CCOCC2)cc1)c1cccc(S(=O)(=O)N2CCOCC2)c1		-1.34
COc1cccc(C(=O)NCCS(=O)(=O)NCC2CCCO2)c1 (stereo unspecified)		13.3
COc1ccccc1-n1cnc2cc(C(=O)NCC3CCCO3)ccc21 (stereo unspecified)		11.5
Cc1ccc(C(=O)CN2C(=O)NC3(CCc4ccccc43)C2=O)c(C)c1 (stereo unspecified)		17.4
CCCc1nc(SCC(=O)Nc2ccccc2OC)c2c(=O)n(C)c(=O)n(C)c2n1	23.1 µM (active)	
C=CCn1c(SCc2nnc(-c3ccccc3)o2)nnc1C(O)c1ccccc1 (stereo unspecified)		-0.318
Cc1cccc(N(C(=O)c2sc(C)nc2C)C(C(=O)NCC2CCCO2)c2ccccc2)c1 (stereo unspecified)		-6.84
CCC(C)NC(=O)c1ccc(NC(=O)CC2SC(N3CCCCC3)=NC2=O)cc1 (stereo unspecified)		12.6
Cc1cccc(NC(=O)c2cccc(S(=O)(=O)N3CCCC3)c2)n1		-4.45
CCCCn1c(N)c(N(CC(C)C)C(=O)c2ccc(-n3c(C)ccc3C)cc2)c(=O)[nH]c1=O		-1.16
CN(CC1CCCO1)S(=O)(=O)c1ccc(C(=O)Nc2ccc(F)cc2)cc1 (stereo unspecified)	4.11 µM (active)	
Cc1ccc2nnn(Cc3cccc(C(C)(C)C)c3O)c2c1		-1.83
COc1ccc(-c2cc(C(=O)NCc3ccco3)no2)cc1OC		23.6
